# Measurements: paper PMC10668032, “Altered binding affinity of SIX1-Q177R correlates with enhanced WNT5A and WNT pathway effector expression in Wilms tumor”
# Over roughly 33,000 sequences, “e-score” has its median near -0.053; the highest 2% begin near 0.38. For the sample, the highest values were picked, then their nearest neighbours and some sequences at random.
# Biological target: T1, SIX1 homeodomain (reference allele) (human, UniProt Q15475 108-198)
# T1 sequence: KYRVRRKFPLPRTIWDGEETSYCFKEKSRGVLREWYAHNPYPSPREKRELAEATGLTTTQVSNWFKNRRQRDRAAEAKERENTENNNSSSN
# Test: universal protein binding microarray; Universal all-10-mer PBM (8x60K, AMADID 030236), 300 nM GST-tagged protein, Alexa Fluor 488 anti-GST; buffer, salt, pH and temperature not stated (as in Berger); high values mean tight binding
# Settings: protein: ivt; tags: N-terminal GST; dsDNA, one strand shown
# Procedure, shortened: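 Binding was expressed as 8-mer E-scores calculated with the Universal PBM Analysis Suite. The GST-tagged homeodomains, made by in vitro transcription/translation, were applied in duplicate at 300 nM final concentration to universal 'all 10-mer' protein binding microarrays (8×60K format).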
row,Sequence,binding signal [E-score]
1,AGAGTGTA,0.223 ± 0.0204
2,ATGCGATC,0.309 ± 0.0257
3,AGATCCTG,0.252 ± 0.0351
4,ACCATCCG,0.23 ± 0.0704
5,CAGATTGA,0.219 ± 0.0123
6,CCGATGCG,0.215 ± 0.071
7,ATATGCGC,0.27 ± 0.0371
8,CCGCGATA,0.4109 ± 0.00278
9,CATCCGGA,0.21 ± 0.0635
10,GATCATCC,0.41 ± 0.0124
11,AATCCGCA,0.204 ± 0.0414
12,GCATATAC,0.227 ± 0.0131
13,ACACGGAT,0.4012 ± 0.00112
14,CTTTGATA,0.331 ± 0.0715
15,GGTATGAA,0.224 ± 0.00641
16,CCCTGAGC,0.178 ± 0.0455
17,ACCGATCT,0.251 ± 0.0228
18,ATCGGAAT,0.172 ± 0.0652
19,GGTATTAC,0.385 ± 0.0216
20,CATATGAC,0.166 ± 0.0391
21,AAACGGAT,0.364 ± 0.0337
22,ATACCGAG,0.304 ± 0.0181
23,ATACTCGC,0.34 ± 0.069
24,ATGCGATA,0.394 ± 0.037
25,AGCGGATA,0.364 ± 0.0328

row,Sequence,binding signal [E-score]
1,AAAGGATC,0.279 ± 0.0681
2,CGGGATCC,0.393 ± 0.0513
3,GGATTGTA,0.162 ± 0.0146
4,GTATCGAC,0.405 ± 0.0127
5,GATCTTCC,0.2463 ± 0.00105
6,CATACATG,0.154 ± 0.0235
7,ATACCTCA,0.352 ± 0.0542
8,ATGGATAA,0.212 ± 0.00686
9,ATACTCGG,0.316 ± 0.01
10,CTGTGATC,0.328 ± 0.00414
11,ACATCGCA,0.152 ± 0.012
12,CGCATCTC,0.154 ± 0.00741
13,GGTGTAGA,0.317 ± 0.04
14,AGCGCGAT,0.166 ± 0.026
15,AATATCGA,0.241 ± 0.0403
16,ATGAATAC,0.2845 ± 0.00167
17,CTGAGATC,0.253 ± 0.0174
18,ATCGTATC,0.441 ± 0.0183
19,AAGGTGAT,0.1945 ± 0.00188
20,GCAAGATA,0.17 ± 0.0455
21,ATCGCCTC,0.216 ± 0.0033
22,CAGATCCC,0.295 ± 0.0571
23,ATAGTGTA,0.205 ± 0.0143
24,AAGCGATC,0.239 ± 0.00546
25,CAGATATG,0.315 ± 0.0384

row,Sequence,binding signal [E-score]
1,ATCATGTC,0.295 ± 0.0201
2,AATTGATA,0.344 ± 0.0859
3,CATATATC,0.341 ± 0.0628
4,CGATGACA,0.18 ± 0.00711
5,ATACTCTA,0.268 ± 0.0991
6,ACCATAGA,0.197 ± 0.0646
7,ATCTGATC,0.419 ± 0.0129
8,CAGGGATC,0.42 ± 0.0412
9,ACCGATAT,0.396 ± 0.00927
10,ATACCCTC,0.441 ± 0.0106
11,ATCGATGG,0.185 ± 0.0344
12,ATATGATC,0.378 ± 0.0179
13,CAGGATAC,0.365 ± 0.0177
14,AGAAGATA,0.201 ± 0.105
15,TATCGCAA,0.33 ± 0.0108
16,AATACCAC,0.33 ± 0.0283
17,AGTGTATA,0.291 ± 0.0334
18,CCGGGATA,0.305 ± 0.0131
19,ATCCCGGC,0.173 ± 0.0398
20,ACTCAGGG,0.266 ± 0.0829
21,ATACATCG,0.238 ± 0.0407
22,CGCGATCA,0.272 ± 0.00455
23,CGATACAG,0.313 ± 0.044
24,GATACCCA,0.4758 ± 0.00303
25,ATTTATCC,0.198 ± 0.0661

row,Sequence,binding signal [E-score]
1,CCATATTA,0.265 ± 0.0697
2,CGAATACA,0.151 ± 0.0627
3,ATACGTCC,0.24 ± 0.0851
4,CGTGACAC,0.2472 ± 0.00208
5,AATCCATA,0.214 ± 0.0274
6,TAATACTA,0.276 ± 0.0717
7,CGGGTGTC,0.439 ± 0.025
8,ATACGGTC,0.256 ± 0.0328
9,TATGGGGA,0.232 ± 0.0667
10,ATACGGAC,0.193 ± 0.00348
11,CTCTCCCC,0.164 ± 0.0775
12,GGATACAA,0.354 ± 0.037
13,ATCTCAAC,0.233 ± 0.0413
14,ATCCCATA,0.351 ± 0.0216
15,ACTCGTAT,0.205 ± 0.0218
16,GTATAGAA,0.215 ± 0.0496
17,CAATCCCA,0.177 ± 0.00991
18,CCTCATCG,0.185 ± 0.0079
19,AGATCTCC,0.184 ± 0.0698
20,GATACTCA,0.429 ± 0.0251
21,ACTATACG,0.247 ± 0.0175
22,GATACTCC,0.45 ± 0.00694
23,GATCAACC,0.319 ± 0.0399
24,CCGGGTGA,0.201 ± 0.0475
25,TATTATCA,0.187 ± 0.0898

row,Sequence,binding signal [E-score]
1,ATCCCCCA,0.392 ± 0.0226
2,TATCTAAA,0.301 ± 0.0245
3,ATCGTGCA,0.16 ± 0.0147
4,CCGGTAAA,0.157 ± 0.034
5,GATAGTAA,0.221 ± 0.00274
6,GATAACCA,0.213 ± 0.00941
7,TATACTCA,0.192 ± 0.0629
8,ACTGGGAT,0.239 ± 0.0081
9,GGATCAAA,0.372 ± 0.0497
10,ACACCCCC,0.3856 ± 0.00209
11,CTTCGATC,0.152 ± 0.112
12,ACTTGATA,0.374 ± 0.0379
13,CACACCCC,0.26 ± 0.0792
14,GTTTGATA,0.379 ± 0.067
15,ATACTACC,0.23 ± 0.0327
16,CCCGGATC,0.45 ± 0.0283
17,CGGATAAA,0.275 ± 0.0785
18,ATCATACC,0.351 ± 0.0212
19,CGATATCA,0.444 ± 0.0437
20,AGCCGGCT,0.1726 ± 0.000438
21,CTATCCAG,0.199 ± 0.0567
22,CCGATACG,0.425 ± 0.0199
23,TAAACCCA,0.161 ± 0.0201
24,ATACGTCA,0.196 ± 0.0392
25,AAACCCGA,0.165 ± 0.0599

row,Sequence,binding signal [E-score]
1,CCCATATC,0.4689 ± 0.00434
2,GGATATGA,0.356 ± 0.0113
3,ATATACGG,0.305 ± 0.00579
4,AAGGTATT,0.248 ± 0.0945
5,CCGTATAA,0.226 ± 0.0709
6,GTCTCGTA,0.172 ± 0.0154
7,CTACACCC,0.263 ± 0.044
8,CTTGACAC,0.244 ± 0.0534
9,ACAGTATC,0.402 ± 0.0345
10,ATAAGGTA,0.247 ± 0.0353
11,TAGTGAGA,0.203 ± 0.0506
12,CTATACGA,0.1804 ± 0.000898
13,CGTATCAC,0.484 ± 0.00135
14,GGATATCA,0.487 ± 0.00885
15,CCACTATC,0.227 ± 0.0482
16,GGTTCATA,0.154 ± 0.00678
17,GATCTGCA,0.258 ± 0.0208
18,TATCGAAA,0.345 ± 0.0543
19,ATCAGCGG,0.171 ± 0.08
20,CATATAGA,0.183 ± 0.00672
21,AGATATAT,0.337 ± 0.0754
22,ATCCGCCC,0.373 ± 0.0127
23,CCGGGAGA,0.177 ± 0.081
24,CTATCCAC,0.219 ± 0.0193
25,AGGTGTAT,0.377 ± 0.0149

row,Sequence,binding signal [E-score]
1,CCGCTATC,0.304 ± 0.0394
2,CTGTATTA,0.18 ± 0.00737
3,AGGATACG,0.386 ± 0.0183
4,ACGGATTG,0.179 ± 0.0302
5,AGATAGCC,0.247 ± 0.0195
6,ATACAATG,0.248 ± 0.00431
7,CTATCGGA,0.289 ± 0.00216
8,CCGTCTCG,0.232 ± 0.00359
9,ACGATCCG,0.425 ± 0.0168
10,GGTATAAA,0.286 ± 0.0691
11,ATAGCAGG,0.29151 ± 0.000127
12,AGTATCAT,0.473 ± 0.0218
13,CTCAATAC,0.259 ± 0.0252
14,AATCCGAC,0.189 ± 0.00791
15,GATCCTTA,0.342 ± 0.021
16,ACGGGGGA,0.217 ± 0.0264
17,ATAAGCAG,0.173 ± 0.00802
18,GATCCCCA,0.387 ± 0.046
19,ACTAGGAT,0.187 ± 0.0427
20,CTATCTCC,0.217 ± 0.0476
21,ATACCATG,0.362 ± 0.0283
22,CAACACCA,0.282 ± 0.0199
23,GATAGTCA,0.189 ± 0.0298
